Assay [1] can be described thus: NCI Yeast Anticancer Drug Screen. Data for the rad50 strain (AID 155).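 Also: 0% = growth of vehicle-only cultures of the same strain.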 The conditions noted are these: S. cerevisiae rad50 strain growth inhibition, hits give high values. In short, it runs like this:
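Readout: growth inhibition relative to vehicle-treated cultures. Compound exposure was carried out in a genetically defined yeast strain deficient in DNA damage repair.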

Assay [2] in a line: NCI Yeast Anticancer Drug Screen. Data for the mec2-1 strain (AID 157). The conditions noted are these: S. cerevisiae mec2-1 strain, hits give high values. In outline:
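Readout is yeast growth inhibition, normalised to vehicle-treated controls, in the mec2-1 strain exposed to compound.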

Assay [3] is described as follows: NCI Yeast Anticancer Drug Screen. Data for the sgs1 mgt1 strain (AID 161).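 Also: 0% = growth of cultures given vehicle only.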 The conditions noted are these: S. cerevisiae sgs1 mgt1 strain, hits give high values. In short, it runs like this:
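Yeast cells carrying a defined DNA-repair defect were exposed to test compounds. Growth inhibition was measured relative to vehicle-treated controls.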

Assay [4] can be described thus: NCI Yeast Anticancer Drug Screen. Data for the cln2 rad14 strain (AID 165).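 Also: 0% = growth equal to vehicle treated cultures.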 The note with it: S. cerevisiae cln2 rad14 strain, hits give high values. In outline: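 Relative to vehicle controls, growth inhibition of compound-treated cln2 rad14 yeast was recorded.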
Assay [5] is described as follows: NCI Yeast Anticancer Drug Screen. Data for the bub3 strain (AID 167). The note with it: S. cerevisiae bub3 mutant strain, hits give high values. In short, it runs like this:
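Readout: yeast growth inhibition, expressed relative to vehicle-only wells. The test organism is a mutant strain from a panel with lesions in DNA repair or checkpoint genes.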

The nature of assay [6]: NCI Yeast Anticancer Drug Screen. Data for the mlh1 rad18 strain (AID 175). The conditions noted are these: S. cerevisiae mlh1 rad18 strain growth inhibition, hits give high values. In outline: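 Test agents were incubated with a yeast strain of defined genotype (DNA damage repair defect). Inhibition of growth was derived by comparison with vehicle-exposed cultures.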
The mark [7] stands for this setting: at 5.0 µM (retest, dose inferred, filed as 0.5).
The mark [8] stands for this setting: at 50.0 µM (retest, dose inferred, filed as 5.0).

Data on nine compounds can be found in PubChem BioAssay (NCI).

Compounds without any hit were thinned out: in the full panel of roughly 79,000, 15% have a hit. Values without a mark were called inactive. Activity calls are given as the source filed them. Rule as the data show it: active = growth inhibition above about 70%; inactive = the rest.

As for `O=C(NNc1ccccc1)c1cccc([N+](=O)[O-])c1`, the growth inhibition in assay [1] (setting [7]) was 23%; in assay [1] (setting [8]) it was 98% (active); in assay [1] (at 50.0 µM), 98.2% (active); in assay [2] (setting [7]), 31%; in assay [2] (setting [8]) it was 99% (active); in assay [2] (at 50.0 µM), 98.5% (active). In addition, the growth inhibition in assay [3] (setting [7]) was 39%; in assay [3] (setting [8]) it was 99% (active); in assay [3] (at 50.0 µM) it was 98.8% (active); in assay [4] (setting [7]), 28%; in assay [4] (setting [8]) it was 98% (active); in assay [4] (at 50.0 µM), 93.7% (active). The growth inhibition is 29% in assay [5] (setting [7]); 99% (active) in assay [5] (setting [8]); 99.4% (active) in assay [5] (at 50.0 µM); 29% in assay [6] (setting [7]); 98% (active) in assay [6] (setting [8]); 98.8% (active) in assay [6] (at 50.0 µM).
With `Cc1cc(-c2ccc(O)c(C)c2)ccc1O`, the growth inhibition was 13% in assay [1] (setting [7]); 94% (active) in assay [1] (setting [8]); 83% (active) in assay [1] (at 50.0 µM); -15% in assay [2] (setting [7]); 74% (active) in assay [2] (setting [8]); 57.4% in assay [2] (at 50.0 µM). Further, the growth inhibition in assay [3] (setting [7]) was 0%; in assay [3] (setting [8]), 78% (active); in assay [3] (at 50.0 µM) it was 74.6% (active); in assay [4] (setting [7]), 5%; in assay [4] (setting [8]), 60%; in assay [4] (at 50.0 µM), 51.8%. Also, the growth inhibition in assay [5] (setting [7]) is 23%; in assay [5] (setting [8]), 98% (active); in assay [5] (at 50.0 µM), 72.5% (active); in assay [6] (setting [7]), 8%; in assay [6] (setting [8]), 91% (active); in assay [6] (at 50.0 µM), 71.5% (active).
As to `COc1ccc2nccc(C(=O)CBr)c2c1`, the growth inhibition in assay [1] (setting [7]) was 24%; in assay [1] (setting [8]), 23%; in assay [1] (at 50.0 µM), 92% (active); in assay [2] (setting [7]), 32%; in assay [2] (setting [8]), -5%; in assay [2] (at 50.0 µM) it was 93% (active). Also, the growth inhibition in assay [3] (setting [7]) is 61%; in assay [3] (setting [8]), 20%; in assay [3] (at 50.0 µM), 97.4% (active); in assay [4] (setting [7]), -1%; in assay [4] (setting [8]), 10%; in assay [4] (at 50.0 µM), 31.3%. The growth inhibition in assay [5] (setting [7]) is 13%; in assay [5] (setting [8]) it was 34%; in assay [5] (at 50.0 µM), 97.2% (active); in assay [6] (setting [7]), 31%; in assay [6] (setting [8]) it was 37%; in assay [6] (at 50.0 µM) it was 96.6% (active).
As for `CCOC(=O)c1cc(Cl)nc2ccc(OC)cc12`, the growth inhibition in assay [1] (setting [7]) was -3%; in assay [1] (setting [8]) it was -30%; in assay [1] (at 50.0 µM), 0.05%; in assay [2] (setting [7]), -3%; in assay [2] (setting [8]), -30%; in assay [2] (at 50.0 µM), 9.35%. Also, the growth inhibition in assay [3] (setting [7]) is -4%; in assay [3] (setting [8]), -31%; in assay [3] (at 50.0 µM) it was 20.3%; in assay [4] (setting [7]), 0%; in assay [4] (setting [8]), -41%; in assay [4] (at 50.0 µM), 40.9%. Also, the growth inhibition in assay [5] (setting [7]) was 6%; in assay [5] (setting [8]), -12%; in assay [5] (at 50.0 µM), 49.4%; in assay [6] (setting [7]), -2%; in assay [6] (setting [8]), -25%; in assay [6] (at 50.0 µM) it was 15.4%.
For the compound `O=C(Nc1ccc(Cl)cc1)Nc1nnc(/C=C/c2ccc(Cl)c(Cl)c2)o1`, the growth inhibition is -1% in assay [1] (setting [7]); -4% in assay [1] (setting [8]); -6.15% in assay [1] (at 50.0 µM); 1% in assay [2] (setting [7]); -91% in assay [2] (setting [8]); 19.4% in assay [2] (at 50.0 µM). The growth inhibition in assay [3] (setting [7]) was -1%; in assay [3] (setting [8]) it was 0%; in assay [3] (at 50.0 µM) it was 3.6%; in assay [4] (setting [7]) it was 1%; in assay [4] (setting [8]), -4%; in assay [4] (at 50.0 µM), -14.2%. In addition, the growth inhibition in assay [5] (setting [7]) was -44%; in assay [5] (setting [8]) it was 7%; in assay [5] (at 50.0 µM) it was -4.75%; in assay [6] (setting [7]) it was 1%; in assay [6] (setting [8]), -16%; in assay [6] (at 50.0 µM) it was -12.1%.
For the compound `O=CC(=C\c1ccco1)/C(C=O)=C\c1ccco1`, the growth inhibition in assay [1] (setting [7]) is 11%; in assay [1] (setting [8]), 25%; in assay [1] (at 50.0 µM), 18.1%; in assay [2] (setting [7]) it was 7%; in assay [2] (setting [8]), 44%; in assay [2] (at 50.0 µM), 5.45%. Besides, the growth inhibition is 11% in assay [3] (setting [7]); 63% in assay [3] (setting [8]); 13% in assay [3] (at 50.0 µM); 2% in assay [4] (setting [7]); 15% in assay [4] (setting [8]); 33.9% in assay [4] (at 50.0 µM). Also, the growth inhibition is -6% in assay [5] (setting [7]); 33% in assay [5] (setting [8]); -23.6% in assay [5] (at 50.0 µM); 21% in assay [6] (setting [7]); 86% (active) in assay [6] (setting [8]); 71.9% (active) in assay [6] (at 50.0 µM).
As to `CCC(c1ccc(Cl)cc1)C(C#N)c1ccc(Cl)cc1` (configuration not stated), the growth inhibition in assay [1] (setting [7]) was 10%; in assay [1] (setting [8]) it was 55%; in assay [1] (at 50.0 µM) it was 84.3% (active); in assay [2] (setting [7]), -1%; in assay [2] (setting [8]) it was 33%; in assay [2] (at 50.0 µM) it was 61.5%. Also, the growth inhibition was -3% in assay [3] (setting [7]); 46% in assay [3] (setting [8]); 68.1% in assay [3] (at 50.0 µM); -8% in assay [4] (setting [7]); 12% in assay [4] (setting [8]); 11.4% in assay [4] (at 50.0 µM). Moreover, the growth inhibition was 6% in assay [5] (setting [7]); 44% in assay [5] (setting [8]); 41.8% in assay [5] (at 50.0 µM); 2% in assay [6] (setting [7]); 52% in assay [6] (setting [8]); 76.4% (active) in assay [6] (at 50.0 µM).
`CC1(C(=O)O)CCC2(C)CCC3(C)C(=CC(=O)C4C5(C)CCC(O)C(C)(C)C5CCC43C)C2C1` (configuration not stated): the growth inhibition in assay [1] (setting [7]) is 12%; in assay [1] (setting [8]) it was 61%; in assay [1] (at 50.0 µM), 52.4%; in assay [2] (setting [7]) it was 23%; in assay [2] (setting [8]), 78% (active); in assay [2] (at 50.0 µM) it was 64.8%. Also, the growth inhibition in assay [3] (setting [7]) is 10%; in assay [3] (setting [8]) it was 74% (active); in assay [3] (at 50.0 µM), 65%; in assay [4] (setting [7]), 30%; in assay [4] (setting [8]), 84% (active); in assay [4] (at 50.0 µM), 75.7% (active). The growth inhibition is 29% in assay [5] (setting [7]); 78% (active) in assay [5] (setting [8]); 60.5% in assay [5] (at 50.0 µM); 18% in assay [6] (setting [7]); 80% (active) in assay [6] (setting [8]); 71.3% (active) in assay [6] (at 50.0 µM).
For `CCCC(C)C/C(C)=C\C(C)(C)C1CC(=O)N(CC)C1=O` (configuration not stated), the growth inhibition in assay [1] (setting [7]) was -3%; in assay [1] (setting [8]), 90% (active); in assay [1] (at 50.0 µM), 20.3%; in assay [2] (setting [7]), -1%; in assay [2] (setting [8]) it was 89% (active); in assay [2] (at 50.0 µM), 80.7% (active). For the same compound, the growth inhibition in assay [3] (setting [7]) is -3%; in assay [3] (setting [8]), 54%; in assay [3] (at 50.0 µM), 72.7% (active); in assay [4] (setting [7]), 4%; in assay [4] (setting [8]), 92% (active); in assay [4] (at 50.0 µM), 83.8% (active). The growth inhibition in assay [5] (setting [7]) is 4%; in assay [5] (setting [8]), 95% (active); in assay [5] (at 50.0 µM) it was 70.9% (active); in assay [6] (setting [7]), -3%; in assay [6] (setting [8]), 98% (active); in assay [6] (at 50.0 µM), 60.9%.
